Data taken from the supplement of paper PMC8728848.
Only a selection was taken, and the strongest signals are over-represented in it overall.

How the values were obtained:
Experiment in all cases: glycan array binding signal (z-score within array); higher = stronger binding
Conditions in all cases: glycan notation: IUPAC condensed, linker removed
[1] = biological target: Fuc(a1-2)Gal(b1-3)GlcNAc
In short: (§1)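 Glycan array data came from 3228 arrays in the Consortium for Functional Glycomics database, and only arrays with an available protein sequence were kept. Glycan names were put into IUPAC-condensed notation, and columns mapping to the same glycan were averaged. The binding signal is a within-array Z-score, averaged across arrays of one protein sequence run at different concentrations or buffers and across linkers. A negative Z-score can be read as non-binding.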

[2] = biological target: Fuc(a1-2)Gal(b1-4)GlcNAc(b1-2)Man(a1-3)[Fuc(a1-2)Gal(b1-4)GlcNAc(b1-2)Man(a1-6)]Man(b1-4)GlcNAc(b1-4)[Fuc(a1-6)]GlcNAc
In short: as §1

[3] = biological target: Fuc(a1-2)Gal(b1-4)GlcNAc(b1-3)Gal(b1-4)GlcNAc(b1-2)Man(a1-3)[Fuc(a1-2)Gal(b1-4)GlcNAc(b1-3)Gal(b1-4)GlcNAc(b1-2)Man(a1-6)]Man(b1-4)GlcNAc(b1-4)GlcNAc
In short: as §1

[4] = biological target: Fuc(a1-2)Gal(b1-4)GlcNAc(b1-3)[Fuc(a1-3)[Gal(b1-4)]GlcNAc(b1-6)]Gal(b1-4)Glc
In short: as §1

[5] = biological target: Fuc(a1-2)Gal3S(b1-4)GlcNAc
In short: as §1

[6] = biological target: Fuc(a1-2)[Gal(a1-3)]Gal(b1-3)GalNAc(b1-3)Gal(a1-4)Gal(b1-4)Glc
In short: as §1

[7] = biological target: Fuc(a1-2)[Gal(a1-3)]Gal(b1-4)GlcNAc(b1-2)Man(a1-3)[Fuc(a1-2)[Gal(a1-3)]Gal(b1-4)GlcNAc(b1-2)Man(a1-6)]Man(b1-4)GlcNAc(b1-4)GlcNAc
In short: as §1

[8] = biological target: Fuc(a1-2)[Gal(a1-3)]Gal(b1-4)GlcNAc(b1-3)GalNAc
In short: as §1

[9] = biological target: Fuc(a1-2)[Gal(a1-3)]Gal(b1-4)[Fuc(a1-3)]GlcNAc(b1-3)GalNAc
In short: as §1

[10] = biological target: Fuc(a1-2)[GalNAc(a1-3)]Gal(b1-4)GlcNAc(b1-3)[Fuc(a1-2)[GalNAc(a1-3)]Gal(b1-4)GlcNAc(b1-6)]GalNAc
In short: as §1

[11] = biological target: Fuc(a1-2)[GalNAc(a1-3)]Gal(b1-4)GlcNAc(b1-6)GalNAc
In short: as §1

[12] = biological target: Fuc(a1-2)[GalNAc(a1-4)]Gal(b1-4)GlcNAc
In short: as §1

[13] = biological target: Gal(a1-3)Gal(b1-4)GlcNAc(b1-2)Man(a1-3)[Gal(a1-3)Gal(b1-4)GlcNAc(b1-2)Man(a1-6)]Man(b1-4)GlcNAc(b1-4)GlcNAc
In short: as §1

[14] = biological target: Gal(a1-3)Gal(b1-4)[Fuc(a1-3)]GlcNAc(b1-2)Man(a1-3)[Gal(a1-3)Gal(b1-4)[Fuc(a1-3)]GlcNAc(b1-2)Man(a1-6)]Man(b1-4)GlcNAc(b1-4)GlcNAc
In short: as §1

[15] = biological target: Gal(a1-3)[Gal(a1-4)]Gal(b1-4)GlcNAc
In short: as §1

[16] = biological target: Gal(b1-3)GlcNAc
In short: as §1

[17] = biological target: Gal(b1-3)GlcNAc(b1-2)Man
In short: as §1

[18] = biological target: Gal(b1-3)GlcNAc(b1-3)Gal(b1-4)GlcNAc(b1-2)Man(a1-3)[Gal(b1-3)GlcNAc(b1-3)Gal(b1-4)GlcNAc(b1-2)Man(a1-6)]Man(b1-4)GlcNAc(b1-4)GlcNAc
In short: as §1

[19] = biological target: Gal(b1-4)GlcNAc(b1-2)[Gal(b1-4)GlcNAc(b1-6)]Man(a1-6)[Gal(b1-4)GlcNAc(b1-2)Man(a1-3)]Man(b1-4)GlcNAc(b1-4)GlcNAc
In short: as §1

[20] = biological target: Gal(b1-4)GlcNAc(b1-3)Gal(b1-4)GlcNAc(b1-3)Gal(b1-4)GlcNAc(b1-3)Gal(b1-4)GlcNAc(b1-3)Gal(b1-4)GlcNAc(b1-2)Man(a1-3)[Gal(b1-4)GlcNAc(b1-3)Gal(b1-4)GlcNAc(b1-3)Gal(b1-4)GlcNAc(b1-3)Gal(b1-4)GlcNAc(b1-3)Gal(b1-4)GlcNAc(b1-2)Man(a1-6)]Man(b1-4)GlcNAc(b1-4)GlcNAc
In short: as §1

[21] = biological target: Gal(b1-4)GlcNAc(b1-6)[Gal(b1-3)]GalNAc
In short: as §1

[22] = biological target: Gal(b1-4)GlcNAc(b1-6)[Gal(b1-4)GlcNAc(b1-3)]GalNAc
In short: as §1

[23] = biological target: Gal(b1-4)GlcNAc6P
In short: as §1

[24] = biological target: Gal3S(b1-3)GalNAc
In short: as §1

[25] = biological target: Gal3S(b1-4)[Fuc(a1-3)]GlcNAc6S
In short: as §1

[26] = biological target: Gal6S(b1-3)GlcNAc6S
In short: as §1

B1: PX9937A-bvu-521-23-521 (Bacteroides vulgatus) (protein)
chain: LDLAPEDYYGAGNFWKEASQPKAFMLGLHAQLRSYYDMFYTLGELRGGTQRVGTSSLNTSLNYADIRSQNISEDIPGISNWNGLYSPIMQVNHFIQEVENGCTFLDDATRSRYLGQAYGMRALYYFMLYRTFGGVPLITKVDILDGKPSADKFYVERATPEATMEFIKADINKSENYFGNNTSFDAYDWSRYATLMLKAEIYMWAAKVSITGFTATGATDLQTAKTALSGIIGHFELMDNFASIFSCDNKKNTEIIFAMPFIEGEASNDGGRFLYQDAVFLGQAYGRNGKVIEKDTLNLKGTGGVFRDEYTEDFWKTFKEGDSRRDATFMEYYMKNDNGTLSEFGCVMKKRIGTINSNDNRIYISDIPVYRYADALLMMAEIENGLNNPCASYINEVRKRAYGDTFEENKYTEGSYAENELAILQERDKEFVSEGKRWFDVLRMHDASGRSLVFSANANYPGTNPILGTEEAYKMLWPVNIGTLNVNPLLTQTPGYGKK
glycan array binding signal (z-score) [1]: -0.251
glycan array binding signal (z-score) [2]: 0.307
glycan array binding signal (z-score) [3]: 0.158
glycan array binding signal (z-score) [4]: -0.083
glycan array binding signal (z-score) [5]: -0.223
glycan array binding signal (z-score) [6]: -0.525
glycan array binding signal (z-score) [7]: 0.549
glycan array binding signal (z-score) [8]: -0.367
glycan array binding signal (z-score) [9]: -0.237
glycan array binding signal (z-score) [10]: -0.334
glycan array binding signal (z-score) [11]: 0.027
glycan array binding signal (z-score) [12]: -0.319
glycan array binding signal (z-score) [13]: 0.763
glycan array binding signal (z-score) [14]: 6.91
glycan array binding signal (z-score) [15]: 2.4
glycan array binding signal (z-score) [16]: -0.312
glycan array binding signal (z-score) [17]: -0.189
glycan array binding signal (z-score) [18]: -0.279
glycan array binding signal (z-score) [19]: 4.26
glycan array binding signal (z-score) [20]: 2.53
glycan array binding signal (z-score) [21]: 6.72
glycan array binding signal (z-score) [22]: 0.459
glycan array binding signal (z-score) [23]: 0.719
glycan array binding signal (z-score) [24]: -0.408
glycan array binding signal (z-score) [25]: -0.018
glycan array binding signal (z-score) [26]: -0.386
